We go through 16 compounds from PubChem BioAssay AID504913 (The Scripps Research Institute Molecular Screening Center, 2011).

Structures are written as SMILES. Some of the results follow. A number with no mark means an inactive call. Activity calls are given as the source filed them. Cut-off read from the data, not from the text of the source: active = activation above about 18%; inactive = the rest.

This assay in a line: OPRM1-OPRD1 heterodimerization promoters, counter-screen for HTR5A agonist project, cell-based, luminescence (AID 504913). The settings on record: U2OS counter-screen cells, complementation luminescence, 3 h; at 9.3 µM; active compounds read high. (In general: Counterscreens check selectivity or assay interference.)
For the compound `COc1ccc(S(=O)(=O)N2CCN(CC(=O)N3c4ccccc4CC3C)CC2)cc1OC` (stereo unspecified), the activation was 4.47%. With `CC(NC(=O)c1cc(-c2ccccc2)on1)c1ccccc1` (stereo unspecified), the activation is 40.1% (active).

As to `O=C(c1cccnc1)N(c1cc2sc(=O)oc2c2ccccc12)S(=O)(=O)c1ccccc1`, the activation is 4.54%. For `c1ccc(-n2nc3ccccc3n2)cc1`, the activation is 2.66%. For the compound `CC1(C)C2CCC1(CS(=O)(=O)NCCc1c[nH]c3ccccc13)C(=O)C2` (stereo unspecified), the activation was 0.82%. Under `CN(c1ccccc1)S(=O)(=O)c1cc(C(=O)N2CCN(c3ncccn3)CC2)ccc1Cl` stands -0.79%; under `Cc1ccc(CN2CCN(Cc3ccc(OCCO)cc3)CC2CCO)o1` (stereo unspecified), -0.37%. The value for `CC(=O)COc1ccc2c(-c3ccccc3)cc(=O)oc2c1` was 63.2% (active); that for `CNC(=S)N/N=C/c1ccc(OCc2ccccc2)c(Br)c1` was -1.02%. With `O=C(CC(O)(C(F)(F)F)C(F)(F)F)Nc1ccc(Cl)c(Cl)c1`, the activation was -1.36%. The value for `O=C(Nc1ccc(C(=O)N2CCOCC2)cc1)Nc1cccc(C(F)(F)F)c1` was 0.41%; that for `CC(C)OC(=O)c1c(NC(=O)c2ccco2)sc2c1CCCC2` was 4.46%. Under `CCCN(CCc1ccccc1)C1CCc2c(O)cccc2C1` (stereo unspecified) stands 11.3%; under `COc1cccc(OCC(=O)Nc2ccccc2C(N)=O)c1`, 0.46%.

Take `CCOc1ccc(NC(=O)Nc2cc(C)on2)cc1`: the activation is 0.12%. Under `COC(=O)c1cc(C(=O)OCC(=O)Nc2cc(C)on2)cc([N+](=O)[O-])c1` stands 1.24%.
